Data: ChEMBL document CHEMBL3988442, “University of Dundee, Small-Polar-MMV Screening Library” (2021)
The whole screen tested about 48,000 compounds, of which about 13,000 (27%) showed an effect of 50% or more. Some of the results follow.

System: Wolbachia pipientis
Test: Anti-Wolbachia Cell-Based Screen
Format: functional
Design: scale not given: in the data most compounds retested in dose-response had high values
Details: 5 µM

| Structure (SMILES) | Percent Effect [%] |
| --- | --- |
| CC1=N[C@@]2(CC[C@@H]3CN(S(C)(=O)=O)C[C@@H]32)C(=O)N1CC(C)C | -10.09 |
| CC(NC(=O)N(C)Cc1ccc(Cl)s1)c1ccccn1 (stereo not drawn) | 6.324 |
| Cc1cc(C)n(CC2CN(CC(=O)NC3CCOCC3)CCO2)n1 (stereo not drawn) | 89.87 |
| COc1ccc(OC)c(C2CCN(c3ccc4cc[nH]c4n3)C2)c1 (stereo not drawn) | 5.101 |
| CC(C)c1nc(C2CCCN2CCCc2nc3ccccc3o2)no1 (stereo not drawn) | 6.375 |
| Cc1ccc2cc(C(=O)N3CCCCC3c3nc[nH]n3)ccc2n1 (stereo not drawn) | -6.785 |
| CC(c1ncc(C(C)(C)C)o1)N1CCN(Cc2ccncc2)CC1 (stereo not drawn) | -8.967 |
| O=C(Cc1ccsc1)N1CCCCC1c1ccn2ccnc2n1 (stereo not drawn) | 73.59 |
| O=C(Cn1c(=O)n(Cc2ccco2)c2ncccc21)NC1CCCC1 | 120 |
| C/C=C(/C)C(=O)NS(=O)(=O)c1ccc(Cl)cn1 | 2.315 |
| CN(c1ncnc2c1cnn2C)C1CCCN(c2cccnn2)C1 (stereo not drawn) | -20.96 |
| COC1CCN(S(=O)(=O)N2C[C@H](c3ccccc3)[C@@H](N)C2)CC1 | -9.837 |
| C=Cn1ncc(CN2C[C@@H]3C[C@@H](O)CN3C[C@@H]2Cc2ccccc2)c1C | 135.2 |
| C[C@@H]1CN(Cc2ccccc2)CCN1C(=O)NCc1nccs1 | -1.817 |
| CSCCC(=O)NCc1cc2n(n1)CCN(C(=O)N(C)C)C2 | -0.4963 |
| Cc1ncsc1-c1nnc(C2CCN(CC3CCCCC3)CC2)o1 | -4.118 |
| O=C(CCNC(=O)c1ccoc1)NCc1ccccc1F | 0.6342 |
| COC[C@]12COC[C@H]1CN(C(=O)c1ccc(F)cc1C)C2 | -9.416 |
| CCN(C(c1cccnc1)c1ccc(F)c(F)c1)S(C)(=O)=O (stereo not drawn) | 5.552 |
| Cc1ccc2c(c1)C(NC(=O)N(C)C)CC21CCN(C(C)C)CC1.O=C(O)C(F)(F)F (stereo not drawn) | 100.3 |
| CC(NC1CCN(C(=O)C2CCCCC2)CC1)c1nccs1 (stereo not drawn) | -8.519 |
| CC1CCN(CC2(O)CCCN(Cc3cccc(F)c3F)C2=O)CC1 (stereo not drawn) | -9.136 |

| Structure (SMILES) | Percent Effect [%] |
| --- | --- |
| CCC(CC)C(=O)N1CCN(Cc2cc(-c3ccncc3)nn2C)CC1 | 102.3 |
| CCc1ccccc1OC1CN(CC2CCOC2)C1 (stereo not drawn) | 1.155 |
| O=C(Nc1ccnc2ccnn12)c1ccc(NC2CC2)nc1 | -6.003 |
| CC(C)c1nn(C)c(N2CCOCC2)c1CNC(C)c1cccs1 (stereo not drawn) | 1.351 |
| CCC(=O)N1CCC2(CC1)CC(NC(=O)N(C)C)c1cc(C)ccc12 (stereo not drawn) | 98.52 |
| CCCn1nc(C(=O)N2CCCC2c2noc(C)n2)ccc1=O (stereo not drawn) | -9.694 |
| Cc1cc(-c2nnc(SCC(=O)O)n2C(C)c2ccccc2)nn1C (stereo not drawn) | 4.931 |
| O=S(=O)(NC1CC1)c1cccc(Br)c1 | -14.81 |
| Cc1cnc(NC2CCc3c(ccc(=O)n3CC3CC3)C2)nc1 (stereo not drawn) | -5.786 |
| Cc1cncc(C(=O)N2CC[C@@H]3[C@H]2CCC(=O)N3CCN(C)C)c1.O=C(O)C(F)(F)F.O=C(O)C(F)(F)F | -10.7 |
| CC(C)c1nc(C2CCCN(c3nccc(N4CCCC4)n3)C2)no1 (stereo not drawn) | -3.198 |
| O=C(Nc1nncs1)NC1CCOc2ccccc21 (stereo not drawn) | 13.17 |
| COCCN1CCCC(CN(C)c2nc3c(s2)c(C)nn3C)C1 (stereo not drawn) | -14.47 |
| Cc1nc(N2CCN3CCCCC3C2)nc2cc(S(C)(=O)=O)ccc12 (stereo not drawn) | -5.317 |
| CN1CCCC1c1nccnc1-c1ccc(C(=O)O)cc1 (stereo not drawn) | 141.8 |
| O=C(NC1=NCCS1)C1CSCN1C(=O)C1CCCC1 (stereo not drawn) | -6.178 |
| Cc1ccc(-c2cn3c(n2)CO[C@@H](CNCc2nccn2C)C3)cc1 | -11.82 |
| Cn1cnc2c1C(COCC1CCOCC1)CN(C(=O)C1CC=CC1)C2.O=C(O)C(F)(F)F (stereo not drawn) | -7.237 |
| CCc1noc(C(C)N2CCN(CCN3CCCC3=O)CC2)n1 (stereo not drawn) | 113.9 |
| Cc1cccc(OCCCNC(=O)NC(C)c2nncn2C)c1 (stereo not drawn) | 6.947 |
| CNC(C(=O)OC)c1cc(F)ccc1F.Cl (stereo not drawn) | 100.3 |
| CC(C)c1ccc(CN2CCC3(CCCN(c4nncs4)C3)C2)cc1.O=C(O)C(F)(F)F (stereo not drawn) | 37.55 |

| Structure (SMILES) | Percent Effect [%] |
| --- | --- |
| COCCN(Cc1ccc(F)cc1Cl)C(=O)c1ccc(=O)[nH]n1 | -1.923 |
| O=C(CCn1cccn1)N1CCC(C2CCN(c3ncccn3)CC2)C1 (stereo not drawn) | 0.2616 |
| CNC(=O)c1cnc2n1CCN(Cc1cccnc1OC)C2 | -12.45 |
| O=C(c1csc(Br)c1)N1CCCC(n2ccnc2)C1 (stereo not drawn) | -1.444 |
| CN(Cc1ccco1)C(=O)CN1CCOC(Cn2cncn2)C1 (stereo not drawn) | 96.26 |
| COCC(O)CN1CCC(NC(=O)c2cscc2C)CC1 (stereo not drawn) | -6.433 |
| c1cnnc(N2CCCC(NCc3nnc(-c4ccco4)o3)C2)c1 (stereo not drawn) | 5.713 |
| CC(C)c1cc(NCC2(CO)CCCC2)ncn1 | 7.781 |
| Cc1nc2c(c(N3CCN(c4ncccc4C(N)=O)CC3)n1)CCNC2 | -20.98 |
| O=C(NCCn1ccnc1-c1cc2n(n1)CCNC2)c1ccncc1 | -6.247 |
| Cc1cc(CN(CCO)c2ccccc2)on1 | -2.201 |
| COc1ccc(C(=O)N(C)Cc2cccc(C#N)c2)c(OC)c1OC | 5.74 |
| Cc1cc(CN2CCCC(Cn3cncn3)C2)no1 (stereo not drawn) | 117 |
| CC(NC(=O)NCCCc1n[nH]c(N)c1C#N)c1cccs1 (stereo not drawn) | -7.784 |
| Cc1cccc2c1cnn2CCC(=O)NCC(=O)N(C)C | 14.92 |
| COc1ccccc1C(=O)N(C)Cc1nnc2ccccn12 | 155.2 |
| COc1ccccc1CN1C(=O)O[C@@H]2CN(c3ccccn3)C[C@@H]21 | 2.644 |
| CC(C)CC(NCc1ccsc1)c1ccccn1 (stereo not drawn) | 110.4 |
| CC(C)n1cc(CN(C)C[C@@H]2CCCN3CCCC[C@H]23)cn1 | 12.76 |
| Clc1ccc(CN2CCCC(Cn3cncn3)C2)c2ncccc12 (stereo not drawn) | -4.031 |
| Cc1cccc(N(C)S(=O)(=O)c2cc(C(=O)O)cs2)c1 | 112.1 |
| CCS(=O)(=O)N1Cc2nccn2CC(CN2CCCC2)C1 (stereo not drawn) | -0.1339 |

| Structure (SMILES) | Percent Effect [%] |
| --- | --- |
| COc1cccc(CN(C)Cc2cccc(C#N)c2)c1OC | -9.148 |
| CCOCc1cncc2c1CCN(S(=O)(=O)c1cccc(C)c1)C2 | 11.95 |
| CN(C)c1ncccc1CNS(=O)(=O)c1cc(F)cc(F)c1 | 128.3 |
| CCSCc1ccnc(NC(=O)C2CCCO2)c1 (stereo not drawn) | 2.987 |
| CCOc1ccccc1CCNC(=O)NCC(O)c1ccsc1 (stereo not drawn) | -9.165 |
| Cc1nnc2n1CCN(CC(=O)NC(C)c1cccc3ccccc13)C2 (stereo not drawn) | -6.251 |
| CN(CC1CCCCO1)C(=O)c1ccnc(OC2CCC2)c1 (stereo not drawn) | 4.497 |
| CN(C)c1ccccc1CN1CCCCC1CNS(C)(=O)=O (stereo not drawn) | -10.3 |
| Cc1nc(C2CCCCC2)sc1C(=O)O | -7.894 |
| Cc1cc(C(=O)NCC2Cn3nnc(C)c3CO2)no1 (stereo not drawn) | 3.49 |
| CC(C)OCCN1CCC(Nc2ncccn2)CC1 | 110.1 |
| CN1CC(=O)N(c2ccccc2)CC12CCN(Cc1nccs1)C2.O=C(O)C(F)(F)F.O=C(O)C(F)(F)F (stereo not drawn) | -23.26 |
| COc1ccccc1C(=O)Nc1ccc(OC2CCN(C)CC2)cc1 | -27.65 |
| COC(=O)c1ccc(CNC(=O)CN2C[C@@H](NC(C)=O)[C@H](C(C)C)C2)o1 | 2.567 |
| Cc1nc(CN2CCN(c3cncc(Cl)n3)CC2)no1 | 85.67 |
| CC(C)n1cc(C(=O)NC2CCS(=O)(=O)C2)c2ccccc2c1=O (stereo not drawn) | 104.9 |
| O=C(Cc1ccc(CO)cc1)N1CCN(c2ccccc2Cl)C(=O)C1 | -19.49 |
| COc1ccc(OC)c(NC(=O)NCC(O)c2ccc(F)c(F)c2)c1 (stereo not drawn) | 19.22 |
| O=C(CCc1cc(O)no1)N1CCCC(COc2ccc(F)cc2)C1 (stereo not drawn) | -11.68 |
| Cc1ccc(C(=O)N2CCCS2(=O)=O)cc1Cl | -5.646 |
| O=C(Nc1nc(-c2ccccc2)ns1)N1CCN(C(=O)C2CC2)CC1 | -11.4 |
| CO[C@H]1CCN(c2ncccn2)[C@H]1Cc1ccccc1 | 1.779 |

| Structure (SMILES) | Percent Effect [%] |
| --- | --- |
| CC(C)[C@@H]1CN(CC(=O)NCc2ccco2)C[C@H]1NS(=O)(=O)N(C)C | -2.04 |
| CCOc1ncccc1CNC(=O)CN1CCCCCC1=O | -62.17 |
| Cn1cc(C(=O)N2CCCC(n3cncn3)C2)ccc1=O (stereo not drawn) | -4.437 |
| CNS(=O)(=O)c1cccc(CNCc2ccsc2)c1 | 4.811 |
| O=c1oc(-c2ccccc2)nn1CN1CCC(N2CCCCC2)CC1 | -11.85 |
| N#Cc1ccc(N2CCN(c3cnccn3)CC2)c(C(F)(F)F)c1 | -6.859 |
| O=C(CNC(=O)Nc1cccc(-c2nccs2)c1)NCCO | -9.757 |
| O=c1[nH]c(NC2CCCC2)nc2nccc(-c3ccco3)c12 | 15.07 |
| Cc1ccc(N2CCN(C(=O)C3CN(C)C(=O)N3)CC2=O)cc1 (stereo not drawn) | 99.53 |
| CC(C)c1cc(NC(=O)c2ccncc2)[nH]n1 | 102.9 |
| CC(=O)Nc1c(C)noc1/C=C\c1ccc(C)c(S(=O)(=O)NC2CC2)c1 | 113.9 |
| CCOc1ccc(C(=O)N2CCCC2c2c(C)nn(C)c2OC)cn1 (stereo not drawn) | 122.4 |
| COCC(=O)N1C[C@@H](c2cc(O)nc(C)n2)[C@H](c2ccccc2F)C1 | 108.7 |
| COc1ccc(OC)c(CN(C)c2nc3c(cnn3C)c(=O)[nH]2)c1 | -18.11 |
| Cc1nc(C)n(CC2CCCCN2Cc2nnc(C3CC3)o2)n1 (stereo not drawn) | 1.656 |
| COc1c(C2CCCN2C(=O)CCNc2ncccn2)c(C)nn1C (stereo not drawn) | 119.8 |
| Cn1cc(S(=O)(=O)Nc2ccc(Cl)cn2)cc1C(N)=O | 6.201 |
| O=C(Cc1ccccc1C(F)(F)F)N1CCC2(CC1)OCCCC2O (stereo not drawn) | 121.4 |
| COCCC(C)NC(=O)N1CCSC(C)(C)C1 (stereo not drawn) | -17.32 |
| COCCCn1ccc(NCc2cnc(C(C)(C)C)s2)n1 | 1.35 |
